DT40 TDP1 CPT = qHTS for Inhibitors of human tyrosyl-DNA phosphodiesterase 1 (TDP1): qHTS in cells in presence of CPT; chicken DT40 Tdp1-/-;hTDP1 cells + 20 nM CPT, ATP luminescence, 48 h; Potency, µM (series often up to 46.2 µM), actives largely listed as inhibitors; 12% of 420,000 active; also: nearly all actives have a fitted effect of over 55% in size
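Cell growth measured by CellTiter-Glo luminescence after a minimum 48 h, 37 C compound exposure with 20 nM CPT in Tdp1-knockout DT40 cells stably expressing hTDP1, seeded 400/well; qHTS titration format.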
ELG1 repair inh = qHTS screen for small molecules that inhibit ELG1-dependent DNA repair in human embryonic kidney (HEK293T) cells expressing luciferase-tagged ELG1; HEK293T ELG1-luciferase reporter, luminescence, 16 h; DNA damage induced by 5-fluorouridine; Potency, µM (highest dose often 46.1 µM), most hits filed as inhibitors; 2.3% of 330,000 active; also: nearly all actives have a fitted effect of over 55% in size
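5-Fluorouridine DNA damage + compound/DMSO, 2,000 cells/well, 16 h, 37 °C/5% CO2. ONE-Glo, 30 min RT, luminescence. Readout = decrease in reporter signal.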
DT40 TDP1 no CPT = qHTS for Inhibitors of human tyrosyl-DNA phosphodiesterase 1 (TDP1): qHTS in cells in absence of CPT; 15% of 420,000 active; Potency, µM (doses to about 46.2 µM), most hits filed as inhibitors; DT40 Tdp1-/- hTDP1 cells, no CPT, ATP luminescence, 48 h; also: nearly all actives have a fitted effect of over 55% in size
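Compound effects on proliferation are scored in DT40 Tdp1-/-;hTDP1 cells in the absence of CPT. ATP levels (CellTiter-Glo luminescence) are recorded after a ≥48 hr, 37 °C incubation.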
IL-1B inflam inh = qHTS for Inhibitors of Inflammasome Signaling: IL-1-beta AlphaLISA Primary Screen; THP-1 LPS/ATP IL-1B secretion, AlphaLISA, 16 h; hits give low values; activity change, % at 57.5 µM; 4.7% of 360,000 active; in the data active = activity change below about -50%; inconclusive = mostly about -30% to -49%
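Secreted IL-1B measured by AlphaLISA bead assay after 16 h compound exposure of THP-1 cells; compounds (final up to 57.5 uM) added 1 h before LPS (250 ng/mL) and ATP (1.25 mM) stimulation; lower signal means less secretion.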
HT1080 IDH1KD tx = qHTS for induction of synthetic lethality in tumor cells producing 2HG: qHTS for the HT-1080-IDH1KD cell line | HT-1080 IDH1 knockdown viability, ATP luminescence, 48 h | Potency, µM (series often up to 46.1 µM), usual class: cytotoxic | 2% of 360,000 active | AID 686971, 2013
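Assay cells: HT-1080 with IDH1 knockdown, 750 per well, RPMI/5% FBS. Exposure: 48 h at 37 °C following 2 h pre-incubation. Read: CellTiter-Glo luminescence; fitted concentration-response, curve class assigned.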
HT1080NT lethal = qHTS for induction of synthetic lethality in tumor cells producing 2HG: qHTS for the HT-1080-NT fibrosarcoma cell line; Potency, µM (series often up to 46.1 µM), actives largely listed as cytotoxic; 1.6% of 360,000 active; AID 686970, 2013; HT-1080-NT fibrosarcoma viability, CellTiter-Glo ATP luminescence, 48 h;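 also: NT is the 2HG producing partner of a matched IDH1 knockdown line; nearly all actives have a fitted effect of over 55% in size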
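Viability of the 2HG-overproducing fibrosarcoma line after 48 hours of compound exposure at 37 degrees C was determined by luminescence with CellTiter-Glo, and concentration-effect curves were then fitted and categorized.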
Numbers stand for hits; . = inactive; ? = inconclusive; / = no result given. Only some compounds are listed: those with a hit (about 19% of all), similar ones and a draw of the others. Unless noted, calls follow the shape of the dose curve; as a rule, active = well fitted curve in the direction sought with a large enough effect; inconclusive = small, poorly fitted or top-dose-only effect, or another doubt; inactive = no such curve, though single readings can be large; an effect the other way counts as inactive or inconclusive.

SMILES	DT40 TDP1 CPT	ELG1 repair inh	DT40 TDP1 no CPT	IL-1B inflam inh	HT1080 IDH1KD tx	HT1080NT lethal
CC(C)Cn1c(N)c(C(=O)COC(=O)c2cccc(Cl)c2)c(=O)n(C)c1=O	.	21µM	?	.	.	.
Cc1ccc(-c2csc(-c3c[nH]c4ccccc34)n2)c(C)c1	?	.	?	.	18µM	?
CCOc1ccc(-n2nc(CO)c(C(=O)NCC(c3ccccc3)c3ccccc3)n2)cc1	.	/	.	/	/	/
Nc1nc(CN2CCN(c3ccccn3)CC2)nc(Nc2ccc(Cl)cc2)n1	?	?	6.51µM	.	.	.
CCOc1ccc(NC(=O)CN(C)C(=O)CN2C(=O)c3ccc([N+](=O)[O-])cc3C2=O)cc1OCC	.	.	.	.	.	.

Screening results (PubChem)
